# Bioassay records from PubChem.
# Hits are enriched below; roughly 11% of the tested compounds scored in any of these assays.
# ALDH1A1 inh: inhibitors of human aldehyde dehydrogenase 1A1 | Potency, µM (titrated, usually from 75.3 µM), inactives show at the top dose activity, negative = inhibition, hits mostly inhibitors | 220,000 tested, 7.3% active | P00352 | Purified ALDH1A1, NADH fluorescence, propionaldehyde substrate;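 further: potency means the concentration at half of the fitted maximal effect; plate controls were no enzyme wells and a reference inhibitor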
# Target sequence (P00352 whole entry, looked up): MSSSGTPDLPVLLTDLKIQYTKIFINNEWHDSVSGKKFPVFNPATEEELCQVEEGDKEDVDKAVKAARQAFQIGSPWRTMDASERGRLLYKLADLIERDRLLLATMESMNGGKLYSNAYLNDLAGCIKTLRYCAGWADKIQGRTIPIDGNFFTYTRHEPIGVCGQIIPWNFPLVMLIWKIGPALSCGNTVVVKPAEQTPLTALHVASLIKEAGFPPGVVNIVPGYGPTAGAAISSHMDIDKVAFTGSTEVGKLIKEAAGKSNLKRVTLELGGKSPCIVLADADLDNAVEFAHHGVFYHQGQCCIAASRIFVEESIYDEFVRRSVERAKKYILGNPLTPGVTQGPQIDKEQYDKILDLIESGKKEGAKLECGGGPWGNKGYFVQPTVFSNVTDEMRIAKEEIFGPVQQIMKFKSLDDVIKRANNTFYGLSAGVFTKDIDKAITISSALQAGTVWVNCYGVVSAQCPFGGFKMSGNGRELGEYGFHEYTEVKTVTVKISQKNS
# HPGD block: inhibitors of human 15-hydroxyprostaglandin dehydrogenase (HPGD); purified HPGD, NADH fluorescence kinetic, PGE2 substrate; AID 894; P15428; 150,000 tested, 4.3% active; Potency, µM, for the others: at the highest dose activity change, negative = inhibition, actives largely listed as inhibitors; further: potency means the concentration at half of the fitted maximal effect
#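 20 nM HPGD preincubated 15 min at room temperature with compound in 50 mM Tris-HCl pH 8, 0.01% Tween 20. Started with 1 mM NAD+ and 30 uM prostaglandin E2; NADH fluorescence (360/450 nm) read 5 times over 30-s intervals, last minus first.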
# PNC inhibitor: perinucleolar compartment assembly inhibition | PC3M PTB-GFP, PNC prevalence imaging, 16 h; active compounds read low | activity change (PNC), negative = inhibition, % at 10 µM | 140,000 tested, 3.1% active | AID 2417;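 active means readout at or below -70, meaning at least 70% loss of cells showing the perinucleolar compartment, a nuclear body marking cancer cells; inconclusive means readout between -30 and a set limit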;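 further: plate controls were DMSO wells for no effect and camptothecin positive control wells for full effect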
#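 PC3M cells stably expressing PTB-GFP, 750–1000 cells/well, treated 16 h at 37 °C with compound (23 nl of library stock), in duplicate. After paraformaldehyde fixation and Hoechst stain, imaged at 20x; PNC prevalence scored by image analysis.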
# An asterisk follows results filed as active; ? = inconclusive; / = no result shown; [ ] = remark or other dose. Unless noted, the call rests on the fitted dose curve; in most records, active means well fitted inhibition curve with a large enough effect (not every such curve was filed as active); inconclusive means small, poorly fitted or top-dose-only effect, or another doubt; inactive means no such curve, though single readings can be large or run the other way. Unless noted, on the % scale 0 is the no-effect control and ±100 the full control effect.
SMILES,ALDH1A1 inh,HPGD block,PNC inhibitor
O=Cc1cnc(N2CCOCC2)nc1,0.5%,-19.3%,32.5
O=C(Oc1nsnc1N1CCOCC1)N1CCOCC1,-3.4%,-12.3%,10.1
COc1ccc(S(=O)(=O)Nc2ccc(F)c(F)c2)cc1Cl,?,-18.5%,29.3
CN(C)/C=N/C(=S)Nc1ccc(Br)cc1F,22.4µM*,-29.9%,23.4
COCCOC(=O)C1=C(C)NC(=O)NC1c1ccc(-c2cc(Cl)ccc2Cl)o1 (stereo not given),3.16µM*,/,/
COC(=O)/C(=C(/F)Sc1cc(C)c(O)c(C)c1)C(F)(F)F,-1.6%,-22.9%,-3.8
CCOc1ccccc1-n1cnc2cc(C(=O)NCc3ccco3)ccc21,-15.5%,15.8µM*,-29.8
CCOc1ccc(NC2=NCC(=O)N2CCc2ccccc2)cc1,25.1µM*,-12.5%,?
COC(=O)c1ccc(NC(=S)N2CCN(Cc3ccc(Cl)cc3)CC2)cc1,1.9%,39.8µM*,7.1
CC(C)N1C(=O)CCN(C=O)c2ccccc21,1.5%,/,/
CCCCC1=CC2=C(c3ccco3)C(=O)C(C)(OC(=O)c3ccc(OC)cc3)C(=O)C2=CN1CCc1c[nH]c2ccccc12 (stereo not given),11.2%[13.5 µM],-4.8%,/
CCc1ccc2c(c1)C(=O)C(=O)N2CC(=O)Nc1ccc(NC(=O)c2ccccn2)cc1,0.224µM*,/,/
Cc1ccccc1-c1nn(-c2ccc(F)cc2F)cc1CNC1CC1,-18.2%,/,/
Cc1c(Cl)cccc1NC(=O)CNc1ccccc1F,10µM*,/,-16.7
CC1(C)CC(CCN(Cc2ccccc2)C(=O)c2ccco2)(c2ccccc2)CCO1 (stereo not given),25.1µM*,-12.0%,-10.7
CC(C)NC(=S)N/N=C/c1ccc2c(c1)OCCO2,-1.7%,-18.0%,-3.6
COc1ccc(S(=O)(=O)N(Cc2cc3cc(C)ccc3[nH]c2=O)CC2CCCO2)cc1 (stereo not given),8.91µM*,49.9%,39.7
O=C(COC(=O)c1ccc(NS(=O)(=O)c2ccc(F)c(F)c2)cc1)NCC1CCCO1 (stereo not given),-2.6%,/,/
CCNc1ccc(C(=O)OCC(=O)NCCN2C(=O)CSC2=O)cc1[N+](=O)[O-],3.55µM*,/,/
CC(=O)c1cccc(N(CC(=O)N2CCCCC2)S(C)(=O)=O)c1,0.7%,-3.8%,?
CCOc1ccc(NC(=O)C2CC(=O)OC2c2ccccc2)cc1 (stereo not given),25.1µM*,/,/
Cc1csc(NC(=O)Cc2ccccc2[N+](=O)[O-])n1,-4.5%,-5.3%,28.3
Nc1nc(SCC(=O)c2cc3ccccc3o2)n[nH]1,4.2%,/,/
Cc1cn(C2OC(COC(=O)c3ccccc3)C(O)C2O)c(=O)[nH]c1=O (stereo not given),3.1%,-7.6%,-88.6*
C/C(=C\C[Si](C)(C)C)CCC=O,2.2%,?,/
SMILES,ALDH1A1 inh,HPGD block,PNC inhibitor
Clc1cccc(NCc2nnc3n2CCCCC3)c1,6.5%,/,/
Cc1ccc(C(=O)c2ccc([N+](=O)[O-])cc2)cc1C,?,-17.6%,4.2
COC(=O)c1ccc(NC(=O)CN(C)Cc2cccc(F)c2)cc1,-8.7%,/,/
CCc1sc(C(C2C(=O)CC(C)(C)CC2=O)C2C(=O)CC(C)(C)CC2=O)cc1[N+](=O)[O-],14.1µM*,/,/
COCCn1nnnc1C(c1ccc(OC)cc1OC)N1CCN(c2ccccc2F)CC1 (stereo not given),-9.0%,/,12.5
Cc1cc(C)c(NC(=O)C2CCCCN2C)c(C)c1 (stereo not given),-2.6%,-8.1%,-9.7
COCc1cc(Sc2ccc(Br)cc2)nc(-c2ccccc2)n1,-0.9%,-0.9%,-26.6
CCc1nc2ccc(C(=O)O)cc2nc1CC,6.4%,-13.8%,36.4
O=C(NC1CCCCC1)c1ccccc1NC(=S)NC(=O)C1CCC1,0.6%,-9.6%,-8.9
CC(=O)c1cccc(NC(=O)c2ccc(NS(=O)(=O)c3c(C)noc3C)cc2)c1,?,-13.4%,-16.7
CN(C)c1ncnc2c1NC1=C(S2)C(=NCCCC(=O)O)CC(C)(C)C1,?,-14.1%,-2.5
Cn1cc(-c2nnc(-c3ccccc3)o2)c2ccccc21,?,?,26.9
O=C(NCCc1c[nH]c2ccccc12)c1cnccn1,5.4%,/,/
CCOc1ccc(-n2c(=S)sc3c(=O)[nH]c(SCC(=O)NC(C)CC)nc32)cc1 (stereo not given),-9.1%,-14.1%,-82.9*
Nc1nnnn1/N=C/c1ccc(N2CCCCC2)c([N+](=O)[O-])c1,0.0708µM*,-14.3%,-1.9
CCOC(=O)c1[nH]ncc1CN1CCCC(C(=O)c2ccc(C(C)(C)C)cc2)C1 (stereo not given),8.8%,/,/
COC(=O)C1=C(C(=O)c2ccccc2)C(c2cccs2)n2nnnc2N1 (stereo not given),22.4µM*,-6.5%,?
Cc1ccc(NC(=O)COC(=O)Cc2ccsc2)cc1S(=O)(=O)N1CCOCC1,-2.7%,-0.2%,0.5
CCN(CC)C(=O)CCNS(=O)(=O)c1ccc(C)cc1,-5.7%,3.7%,67.1
C=CCn1c(C)csc1=Nc1ccccc1C,-11.8%,/,/
O=C(Nc1ccc(N2CCN(C(=O)c3cccs3)CC2)c(Cl)c1)c1cccnc1,-14.2%,/,/
Cc1ccc(SC(C)C(=O)N2CCC(C(N)=O)CC2)cc1 (stereo not given),5.3%,/,/
O=C1CN(C(=O)COC(=O)CCSc2ccccc2Cl)c2ccccc2N1,14.1µM*,17.8µM*,24.1
Cc1c(C(=O)O)c(=S)sn1CCOc1ccccc1,-7.9%,17.8µM*,9.8
Cc1noc(C)c1COc1ccc(C(=O)OCc2nnc(-c3ccc(Cl)cc3)o2)cc1,18.9%,/,-83.6*
SMILES,ALDH1A1 inh,HPGD block,PNC inhibitor
CCOC(=O)c1cc([N+](=O)[O-])c([N+](=O)[O-])cc1NC(C)=O,8.91µM*,22.4µM*,-25.7
C[C@@H](N1CCOCC1)[C@@](O)(c1ccccc1)c1ccccn1,1.2%[13.5 µM],-2.3%,/
CCOc1cc(/C=N/NC(=O)C(=O)N2CCCC2)ccc1O,-0.2%,/,/
CCCOC(=O)c1c(NC(=O)C2CCCO2)sc(C(=O)OC)c1C (stereo not given),2µM*,10µM*,0.0
CCc1ccccc1S(=O)(=O)Cc1ccc(C(=O)NCc2cccs2)o1,4.9%,/,/
Cc1noc(NS(=O)(=O)c2ccc(NC(=O)CSc3nc4c(cc3C#N)CCCC4)cc2)c1C,28.2µM*,28.2µM*,?
CCOCCCNC(C(=O)Nc1ccc(OC)c(Cl)c1)c1ccccc1 (stereo not given),2.24µM*,/,/
Cc1ccc2c(c1)/C(=N/N1C(=O)c3ccccc3C1=O)C(=O)N2,-7.1%,-6.3%,-25.0
COc1cc(C2NC(=S)NC(c3ccccc3)=C2C(C)=O)cc(Cl)c1OCC(=O)O (stereo not given),?,-19.5%,91.6
Cn1c(NC2CCCCC2)c(N=O)c(=O)n(C)c1=O,3.7%,/,/
CCOc1ccc(OCC)c(NC(=O)CCCN2C(=S)NC(C)(C)CC2C)c1 (stereo not given),-4.7%,-6.7%,-29.9
CCOC(=O)c1ccc(N2C(=O)CC(N3CCC(C(N)=O)(N4CCCCC4)CC3)C2=O)cc1 (stereo not given),8.91µM*,-13.0%,?
